Screening data from PubChem BioAssay.
HepG2 viability: counter-screen for TGF-b inhibitors: cytotoxicity in HepG2 cells. Potency, µM (doses to about 46.1 µM), inactives show at the top dose activity change, negative = cytotoxicity, hits mostly cytotoxic. HepG2 CAGA-GFP viability, ATP luminescence, 18 h. AID 588856. actives 0.76% (n = 410,000); further: potency means the concentration at half of the fitted maximal effect
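HepG2 CAGA-GFP cells (1000/well, DMEM with 1% FBS) received compound, then TGF-beta at 500 pg/mL final, and were incubated 18 hours at 37 degrees C. Viability was read by CellTiter-Glo luminescence. Media-only wells were set as complete cell-killing and DMSO as no toxicity.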
ATXN2 expr inh: reduces ATXN2 reporter expression in HEK-293 cells | HEK-293 ATXN2-luciferase reporter, luminescence, 24 h | actives 0.72% (n = 360,000) | Potency, µM (highest dose often 57 µM), for the others: top-dose activity change, negative = inhibition, most hits filed as inhibitors; further: potency means the concentration at half of the fitted maximal effect; on the % scale 0 is the no-effect control and ±100 the full control effect; nearly all actives have a fitted effect of over 55% in size
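ATXN2-luciferase reporter cells (luciferase flanked by upstream and downstream ATXN2 gene portions) were treated 24 h at 37 °C with compounds at up to 57 uM. SteadyGlo luminescence gave expression; GF-AFC fluorescence gave viability.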
uPA surface inh: blocks generation of uPA at the cell surface | cell surface uPA generation assay, qHTS | Potency, µM (titrated, usually from 38.3 µM), inactives show at the top dose activity change, negative = inhibition, most hits filed as inhibitors | actives 0.31% (n = 330,000); active means well fitted inhibition curve with a large enough effect; inconclusive means small, poorly fitted or top-dose-only effect; inactive means no such curve, though single readings can be large or run the other way; tested in mouse RAW 264.7 cells; further: potency means the concentration at half of the fitted maximal effect; on the % scale 0 is the no-effect control and ±100 the full control effect; nearly all actives have a fitted effect of over 55% in size
TGFb inhibitor: blocks TGF-b signaling; HepG2 CAGA-GFP TGF-b/SMAD3 reporter, GFP fluorescence, 18 h; TGF-beta stimulated, 500 pg/mL final; Potency, µM (series often up to 46.1 µM), without a hit: top-dose activity, negative = inhibition, usual class: inhibitors; actives 1.2% (n = 410,000); AID 588855; further: potency means the concentration at half of the fitted maximal effect; on the % scale 0 is the no-effect control and ±100 the full control effect; nearly all actives have a fitted effect of over 65% in size
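Read-out: total well GFP (ex488/em500-530) summed from mean per-cell fluorescence. Cells: HEPG2 CAGA-GFP, 1% FBS DMEM, 18 h at 37 degrees C with 500 pg/mL final TGF-beta. Unstimulated wells served as the full-inhibition control; stimulated DMSO wells = 0%.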
Giardia kill: kills Giardia lamblia | Giardia lamblia trophozoite viability | activity change, % at 7.66 µM, hits read low | actives 0.15% (n = 340,000); in the data active means activity change below about -80%; inconclusive means between about -30% and that limit;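 further: parasites exposed to compound for two days anaerobically before the ATP read; on the % scale 0 is the no-effect control and ±100 the full control effect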
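Anaerobic 48 hrs incubation at 37 deg C of 100 trophozoites/well with test compounds; ATPLite 1-Step luminescence, 15-30 min RT, reports cellular ATP as viability.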
ATXN viability: reduces viability in counter-screen for ATXN expression inhibitors; Potency, µM (highest dose often 56.7 µM), usual class: cytotoxic; AID 651635; S2 cells (HEK-293 line with an ATXN2-luciferase reporter) viability, CellTiter-Fluor protease fluorescence, 24 h; actives 0.49% (n = 400,000); further: potency means the concentration at half of the fitted maximal effect; nearly all actives have a fitted effect of over 40% in size
* marks the source's active call; other numbers are inactive results; i = inactive; ? = inconclusive; . = no result shown; ! = a repeat was not active; [ ] = dose if it differs, or a comment. Most compounds without a hit are left out; they make up all but 2.6% or so of the library. Unless noted, the call rests on the fitted dose curve; in most records, active means well fitted curve in the direction sought with a large enough effect; inconclusive means small, poorly fitted or top-dose-only effect, or another doubt; inactive means no such curve, though single readings can be large; an effect the other way counts as inactive or inconclusive.

SMILES	HepG2 viability	ATXN2 expr inh	uPA surface inh	TGFb inhibitor	Giardia kill	ATXN viability
CCOC(=O)c1cc(-c2ccccc2)n(CCC(=O)Nc2ccc(Cl)c(C(F)(F)F)c2)c1C	11.2µM*	.	.	3.55µM*	.	.
CCN1CCN(Cc2ccc(NC(=O)c3ccc(C)c(NC(=O)c4nccn4C)c3)cc2C(F)(F)F)CC1	-22.7%	-7.5%	6.9%	?	-20.1	i
CCOc1ccc(C[C@H]2NC(=O)CCSSC[C@@H](C(=O)N3CCC[C@H]3C(=O)N[C@@H](CCCN)C(=O)NCC(N)=O)NC(=O)[C@H](CC(N)=O)NC(=O)[C@H]([C@@H](C)O)NC(=O)[C@H]([C@@H](C)CC)NC2=O)cc1	.	.	.	.	.	i
CN1CCN(c2ccnc(N(C)CCCCCCN)n2)CC1	-33.4%	.	.	0.7%	.	.
CC(C)(C)C(=O)Nc1ccc2c(c1)C(=O)C(=O)c1ccccc1-2	.	.	.	.	13.0	.
COc1cccc(C(=O)NC2CC3CCCC(C2)N3CC(=O)Nc2ccccc2C(F)(F)F)c1 (stereo not given)	-6.8%	?	-3.5%	?	23.9	?
c1ccc(-c2onc(-c3ccco3)c2-c2ccc3[nH]ccc3c2)cc1	-39.9%	-10.6%	-0.4%	14.1µM*	7.3	i
CCOC(=O)C1CCN(c2c(C(=O)c3ccc(OCC)cc3)cnc3ccc(OC)cc23)CC1	-32.5%	?	.	8.91µM*	.	?
c1ccc(-c2sc3ccccc3c2-c2ccc(OCCN3CCCC3)cc2)cc1	11.2µM*	25.1µM*	-1.4%	?	-15.6	?
COc1cc(/C=C/C(=O)N2CCC=CC2=O)cc(OC)c1OC	-89.9%	10µM*	?	?	11.0	10µM*
Nc1ccc2c(c1)C(=O)C(=O)c1ccccc1-2	3.98µM*	4.47µM*	-10.0%	?	11.7	6.31µM*
Cc1cccc(Oc2ccc(N)cc2)c1	1.9%	17.9%	-4.5%	1.4%	4.8	i
Cc1ccc(S(=O)(=O)N2CCCc3cc(NS(=O)(=O)c4ccccc4)ccc32)cc1	1.0%	0.0%	.	15.8µM*	.	.
Cc1ccc(CNC(=O)c2ccc(CSCc3ccc(C)cc3)o2)cc1	-19.9%	.	.	?	.	.
COc1ccc(Cl)cc1NC(=O)Cn1cnc2c1c(=O)n(C)c(=O)n2C	-31.4%	1.9%	.	?	.	i
COCCCNC(=O)C1CCCN(S(C)(=O)=O)C1 (stereo not given)	3.55µM*	-8.7%	0.9%	8.8%	-7.0	i
COc1ccc(N2C(=O)[C@@H]3C[C@H]2CN3Cc2ccc3nccnc3c2)cc1Cl	.	.	.	.	.	i
NC(=O)/C=C/C(=O)Nc1ccc(Cl)cc1	4.9%	?	-10.2%	-24.0%	-6.3	?
CCOc1ccc(S(=O)(=O)NCCc2c(C)[nH]c3c(Cl)cccc23)cc1C	17.8µM*	?	.	15.8µM*	.	i
O=C(Nc1nc2cc3c(cc2s1)OCCO3)c1cccs1	-46.6%	-16.4%	-16.9%	-0.5%	-24.1	i
Cc1ccc(Cl)cc1Nc1nc(-c2sc(NC(=O)c3ccco3)nc2C)cs1	-30.3%	5.8%	7.94µM*	2.5%	7.2	i
Cc1ccc(C(=O)COC(=O)COc2ccccc2[N+](=O)[O-])s1	12.0%	-5.5%	3.3%	1.6%	-10.0	i
Cc1nc(-c2ccc(F)cc2)c(CC(=O)N(C)CC(=O)Nc2ccc(Cl)c(C(F)(F)F)c2)s1	-82.1%	?	-20.0%	17.8µM*	37.5	i
N#Cc1nc(-c2ccc(OCc3ccccc3Cl)cc2)oc1N1CCC(C(N)=O)CC1	-1.8%	.	.	9.3%	-6.8	.
Cc1cc(C)c2nc(NC(=O)c3ccc([N+](=O)[O-])o3)sc2c1	-17.8%	-13.6%	-10.9%	18.1%	-90.4*	i
SMILES	HepG2 viability	ATXN2 expr inh	uPA surface inh	TGFb inhibitor	Giardia kill	ATXN viability
CCC(=O)Nc1cccc(C(=O)/C=C/c2ccc(F)cc2)c1	14.1µM*	?	?	20µM*	0.1	?
CC1(C(=O)Nc2cccc3cccnc23)CCN1Cc1cccc2c1OCO2 (stereo not given)	-48.6%	6.31µM*	.	?	.	14.1µM*
COc1ccc(-n2c(CNC(=O)c3cccc4ccccc34)nnc2SC)cc1	.	.	.	.	.	i
CC1CCc2c(sc(NC(=O)/C=C/c3cccs3)c2C(=O)O)C1 (stereo not given)	-8.5%	4.1%	10µM*	-7.5%	1.3	?
CCN(c1ccccc1)S(=O)(=O)c1ccc(OC)c(NC(=O)Cn2cnc3c2c(=O)n(C)c(=O)n3C)c1	21.5%	27.5%	0.8%	2.82µM*	-4.9	i
O=C(C1CC12CCN(Cc1cccc3cccnc13)CC2)N1CCN(Cc2cccs2)CC1 (stereo not given)	.	.	.	.	.	i
C/C=C1\COC(C(=O)NCCOCCO)(C(F)(F)F)C=C1C=C1CCCCC1 (stereo not given)	-57.4%	.	.	12.6µM*	14.8	.
CCn1ncc(C2=NOC(C(=O)Nc3cnn(C45CC6CC(CC(C6)C4)C5)c3)C2)c1C (stereo not given)	5.7%	28.2µM*	.	-13.1%	-4.1	?
COCc1ccc(C(=O)N2CCOc3ccc(CN4CCN(c5ccc(F)cc5)CC4)cc3C2)o1	.	.	.	.	.	i
Cc1ccc(-c2cc(=O)c3cc(F)ccc3[nH]2)cc1	-22.7%	33.1%	?	-12.5%	-7.9	i
COc1ccccc1C(=O)Nc1ccc(S(=O)(=O)N2CCc3ccccc32)cc1	-4.8%	12.2%	11.7%	-8.5%	-4.8	i
CCCNC(=O)C1(C)CCCN(CCC(=O)c2ccccc2)C1 (stereo not given)	14.1µM*	6.1%	.	15.8µM*	.	i
CCCCC(CC)C(=O)Oc1ccc(O)c(C(C)(C)C)c1 (stereo not given)	-95.0%	-34.4%	6.6%	14.1µM*	25.1	?
Cc1[nH]n(S(=O)(=O)Cc2ccccc2)c(=O)c1N=Nc1ccccc1Cl	5.9%	-30.5%[11.3 µM]	3.3%	0.2%	-88.8*	?
O=c1cc(-c2ccc(O)c(O)c2)oc2c1ccc1ccccc12	-41.8%	?	2.51µM*	?	1.7	i
